Results filed as inconclusive are left out. Activity calls are given as the source filed them. Unless noted, calls come from the whole dose curve; as a rule, active = well fitted curve in the direction sought with a large enough effect; inconclusive = small, poorly fitted or top-dose-only effect, or another doubt; inactive = no such curve, though single readings can be large; an effect the other way counts as inactive or inconclusive.
Tests used:
[1] = target: Lysosomal acid glucosylceramidase (Homo sapiens) (UniProt P04062); test: Glucocerebrosidase-p2 (AID 348; in the data active = potency below about 10 µM; note: potency is the fitted concentration of half-maximal effect); settings: purified GBA, blue fluorogenic substrate, 40 min
Lysosomal acid glucosylceramidase (Homo sapiens), sequence (P04062 whole entry, looked up): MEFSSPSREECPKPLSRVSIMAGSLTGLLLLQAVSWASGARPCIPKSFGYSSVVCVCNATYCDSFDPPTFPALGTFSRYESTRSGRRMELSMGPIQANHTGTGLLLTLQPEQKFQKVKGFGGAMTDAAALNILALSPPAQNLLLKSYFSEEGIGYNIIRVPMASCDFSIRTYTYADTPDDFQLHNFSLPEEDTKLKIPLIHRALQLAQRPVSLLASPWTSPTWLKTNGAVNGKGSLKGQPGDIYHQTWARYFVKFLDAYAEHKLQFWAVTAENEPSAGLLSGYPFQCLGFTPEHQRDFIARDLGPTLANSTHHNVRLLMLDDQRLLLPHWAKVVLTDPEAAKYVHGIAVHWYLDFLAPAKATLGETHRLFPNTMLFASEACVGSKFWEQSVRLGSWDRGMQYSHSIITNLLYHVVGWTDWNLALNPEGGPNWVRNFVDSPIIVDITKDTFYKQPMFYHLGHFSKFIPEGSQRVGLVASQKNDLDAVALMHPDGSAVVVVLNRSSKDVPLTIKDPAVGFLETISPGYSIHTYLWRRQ
In short: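 Compounds titrated from 0.6 nM upwards against 0.2 nM enzyme in pH 5.9 citric acid/KH2PO4, taurocholate, tween-20; blue fluorogenic substrate 80 uM, 40 min room temperature, stopped and read Ex 365/Em 440 for AC50.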

[2] = AP1 Signaling Pathway (AID 357; active = well fitted curve in either direction with a large enough effect, not every such curve was filed as active; note: % is set by controls: 0 for no effect and ±100 for the full control effect); settings: ME-180 AP-1-bla reporter, EGF-induced, beta-lactamase ratio, 5 h; at 7.69 µM (top of the series) unless noted
In short: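 AP-1-bla ME-180 cells with beta-lactamase reporter under AP-1 response element, stimulated with EC50 EGF; compounds titrated, 5 hours at 37 degrees Celsius. CCF4 read at 460/530 nm ratio; positive and negative modulators judged by AC50.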

[3] = target: Cytochrome P450 1A2 (Homo sapiens) (UniProt P05177); test: p450-cyp1a2 (AID 410; calls by dose curve; note: potency is the fitted concentration of half-maximal effect); settings: recombinant CYP1A2, luciferin-ME demethylation, luminescence; series mostly up to 57 µM
Cytochrome P450 1A2 (Homo sapiens), sequence (P05177 whole entry, looked up): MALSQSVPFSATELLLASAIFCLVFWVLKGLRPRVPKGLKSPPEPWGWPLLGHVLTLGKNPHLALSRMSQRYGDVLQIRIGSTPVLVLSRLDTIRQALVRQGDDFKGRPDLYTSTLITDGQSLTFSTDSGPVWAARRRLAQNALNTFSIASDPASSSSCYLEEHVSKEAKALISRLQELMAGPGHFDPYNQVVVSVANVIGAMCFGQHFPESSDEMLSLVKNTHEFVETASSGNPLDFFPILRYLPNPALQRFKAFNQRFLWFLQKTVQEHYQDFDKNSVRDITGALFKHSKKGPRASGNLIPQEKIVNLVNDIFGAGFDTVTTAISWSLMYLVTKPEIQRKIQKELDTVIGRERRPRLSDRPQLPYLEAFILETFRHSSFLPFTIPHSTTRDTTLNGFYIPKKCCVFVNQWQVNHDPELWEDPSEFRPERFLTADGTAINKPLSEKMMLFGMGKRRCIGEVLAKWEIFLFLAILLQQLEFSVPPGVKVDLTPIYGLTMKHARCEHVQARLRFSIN
In short: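 Inhibition was calculated relative to 57 uM furafylline (full inhibition). The reaction used human CYP1A2 at 20nM with Luciferin-ME at its Km, 100uM, driven by an NADPH-regenerating system for 60 min at room temperature.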

[4] = Stat Signaling Pathway (AID 446; active = well fitted curve in either direction with a large enough effect, not every such curve was filed as active;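 note: ME-180 cervical cancer cells given 40 pM IL-6 alongside compound; SIE-controlled beta-lactamase reporter measured as 460/530 nm FRET emission ratio; % is set by controls: 0 for no effect and ±100 for the full control effect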); settings: ME-180 SIE beta-lactamase reporter, IL-6 stimulated, 5 h; at 7.69 µM (top of the series) unless noted
In short: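 Screening format detects activators and inhibitors alike: ME-180 SIE-bla cells stimulated at 40 pM IL-6 for 5 hrs with compound, then dual-emission beta-lactamase read at 405 nm excitation.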

[5] = target: Glucocorticoid receptor (Homo sapiens) (UniProt P04150); test: GR-GFP Redistribution (AID 450;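 active = compounds whose dose series gives a full or clear partial fitted curve of increased nuclear translocation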; note: potency is the fitted concentration of half-maximal effect); settings: U2OS GR-GFP nuclear translocation, laser cytometry, 2 h
Glucocorticoid receptor (Homo sapiens), sequence (P04150 whole entry, looked up, the tested form may be a part): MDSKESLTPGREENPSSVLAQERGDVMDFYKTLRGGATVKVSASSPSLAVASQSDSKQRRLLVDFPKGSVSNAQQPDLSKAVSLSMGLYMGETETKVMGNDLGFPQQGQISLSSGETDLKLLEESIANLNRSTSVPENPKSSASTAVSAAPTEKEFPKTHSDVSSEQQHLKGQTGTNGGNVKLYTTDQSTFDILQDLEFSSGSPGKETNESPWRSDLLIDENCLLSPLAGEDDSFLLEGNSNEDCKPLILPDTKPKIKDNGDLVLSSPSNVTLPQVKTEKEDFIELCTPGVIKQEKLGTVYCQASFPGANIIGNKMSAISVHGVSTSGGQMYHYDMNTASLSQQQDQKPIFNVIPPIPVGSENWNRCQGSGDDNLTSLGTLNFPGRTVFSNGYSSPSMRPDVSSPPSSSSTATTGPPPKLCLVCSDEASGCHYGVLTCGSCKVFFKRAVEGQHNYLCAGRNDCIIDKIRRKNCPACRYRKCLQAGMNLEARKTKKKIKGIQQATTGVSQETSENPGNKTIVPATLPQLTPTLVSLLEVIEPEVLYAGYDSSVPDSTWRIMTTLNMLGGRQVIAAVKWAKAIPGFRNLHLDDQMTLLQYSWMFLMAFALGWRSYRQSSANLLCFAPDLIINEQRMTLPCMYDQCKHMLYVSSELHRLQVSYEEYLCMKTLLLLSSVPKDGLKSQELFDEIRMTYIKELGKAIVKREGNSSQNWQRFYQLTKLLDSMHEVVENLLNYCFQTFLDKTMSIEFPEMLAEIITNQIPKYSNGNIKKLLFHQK

[6] = target: Glucocorticoid receptor (Homo sapiens) (UniProt P04150); test: GR-EFC Redistribution (AID 451; calls by dose curve; note: potency is the fitted concentration of half-maximal effect); settings: CHO-K1 GR-EFC translocation, beta-gal luminescence, 2 h
In short: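 CHO-K1 cells stably expressing nuclear-localized β-gal enzyme acceptor and GR fused C-terminally to the enzyme donor fragment; ligand-driven nuclear translocation restores β-gal by complementation. Compounds titrated up to 46 uM final, 2 h at 37 °C; luminescence read.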

[7] = target: Mitogen-activated protein kinase 10 (Mus musculus) (UniProt Q61831); test: JNK3 AlphaScreen Assay (AID 530; active = well fitted curve in either direction with a large enough effect, not every such curve was filed as active;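 note: kinase came from lysate of stimulated human HepG2 cells; signal reports phosphorylation of biotinylated GST-cJun 1-79 at Ser73 with 10 µM ATP; % is set by controls: 0 for no effect and ±100 for the full control effect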); settings: JNK3 lysate, c-Jun phosphorylation; series mostly up to 57.1 µM
In short: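 JNK3 came from HepG2 lysates pre-activated with IL-1beta and TNF-alpha and phosphorylated biotinylated GST-cJun (1-79) at 10 uM ATP, pH 7.6, room temperature. Compounds were titrated. AlphaScreen signal used anti-phospho-cJun (Ser73) antibody.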

[8] = target: Cytochrome P450 2C9 (Homo sapiens) (UniProt P11712); test: qHTS Assay for Inhibitors and Substrates of Cytochrome P450 2C9 (AID 883); settings: recombinant CYP2C9, luciferin-H luminescence, 60 min; series mostly up to 57.1 µM; note: potency is the fitted concentration of half-maximal effect; nearly all actives have a fitted effect of over 60% in size
Cytochrome P450 2C9 (Homo sapiens), sequence (P11712 whole entry, looked up): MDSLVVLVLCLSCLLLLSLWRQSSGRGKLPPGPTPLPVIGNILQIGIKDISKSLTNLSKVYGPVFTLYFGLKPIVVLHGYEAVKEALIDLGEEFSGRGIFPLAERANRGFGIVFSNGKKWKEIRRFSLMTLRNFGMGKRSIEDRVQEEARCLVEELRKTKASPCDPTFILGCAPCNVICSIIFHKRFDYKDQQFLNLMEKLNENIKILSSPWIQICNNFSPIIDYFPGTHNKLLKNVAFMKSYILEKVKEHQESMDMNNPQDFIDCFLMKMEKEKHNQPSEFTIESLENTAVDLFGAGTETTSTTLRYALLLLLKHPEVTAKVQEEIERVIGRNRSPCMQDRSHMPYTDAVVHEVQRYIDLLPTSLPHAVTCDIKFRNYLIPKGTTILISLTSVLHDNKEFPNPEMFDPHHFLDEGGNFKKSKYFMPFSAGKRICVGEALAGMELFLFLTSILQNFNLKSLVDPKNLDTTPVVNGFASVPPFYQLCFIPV
In short: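 Human CYP2C9 (10nM) hydroxylated Luciferin-H (100uM, at its KM) to luciferin in 25mM KPO4. Compound was preincubated 10 min at 37C, then NADPH regeneration started a 60 min reaction at 37C. Luminescence was read after detection reagent, normalized to 57uM sulphaphenazole.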

[9] = target: Cytochrome P450 3A4 (Homo sapiens) (UniProt P08684); test: qHTS Assay for Activators of Cytochrome P450 3A4 (AID 885); settings: recombinant CYP3A4, Luciferin-PPXE luminescence, 60 min; series mostly up to 57.1 µM; note: nearly all actives have a fitted effect of over 65% in size
Cytochrome P450 3A4 (Homo sapiens), sequence (P08684 whole entry, looked up): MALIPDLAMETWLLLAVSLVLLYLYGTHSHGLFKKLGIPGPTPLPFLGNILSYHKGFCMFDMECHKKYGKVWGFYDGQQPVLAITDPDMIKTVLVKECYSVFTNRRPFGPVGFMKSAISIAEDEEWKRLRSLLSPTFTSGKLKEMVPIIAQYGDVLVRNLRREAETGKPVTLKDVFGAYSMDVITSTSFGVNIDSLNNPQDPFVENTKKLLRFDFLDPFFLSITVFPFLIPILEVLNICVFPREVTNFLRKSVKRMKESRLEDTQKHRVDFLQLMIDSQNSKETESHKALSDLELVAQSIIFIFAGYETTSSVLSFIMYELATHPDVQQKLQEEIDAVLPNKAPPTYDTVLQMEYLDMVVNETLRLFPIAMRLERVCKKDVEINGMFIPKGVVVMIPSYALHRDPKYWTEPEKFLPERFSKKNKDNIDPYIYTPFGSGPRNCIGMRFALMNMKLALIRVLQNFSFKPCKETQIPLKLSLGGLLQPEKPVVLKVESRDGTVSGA
In short: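 Steps: enzyme/substrate mix dispensed; compound added, 10 min RT; NADPH regeneration solution added, 60 min RT; luciferin detection buffer stops reaction; 20 min later luminescence measured.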

[10] = qHTS Assay for Identification of Small Molecule Agonists for Hypoxia Response Element Signaling Pathway (AID 914; active = well fitted activation curve with a large enough effect in the signal ratio, with a control signal flat, not every such curve was filed as active; the % refers to the signal ratio; note: % of control where 0% means no effect); settings: ME-180 (cervical carcinoma) HRE-bla reporter, beta-lactamase ratio, CoCl2, 17 h; activation: stronger effect = higher value
In short: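 Reporter activity (beta-lactamase, CCF4 460nm/530nm ratio) in HRE-bla ME-180 cells is recorded after 17 h compound exposure with EC50 CoCl2 at 37 degrees Celsius. AC50 values come from titration data.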

[11] = qHTS Assay for Lipid Storage Modulators (AID 1519; calls by dose curve); settings: Drosophila S3 cells, BODIPY lipid droplet/cell ratio, laser cytometry, cells loaded with oleic acid; for activity change, negative = inhibition: at 57.5 µM (top of the series)
In short: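 Cells seeded at 5,000 per well were treated with compounds over a concentration series and loaded with oleic acid (400 uM, as added). Lipid droplet fluorescence (488 nm excitation, 500-530 nm channel) was read by laser-scanning cytometry and normalized to 20 uM Triacsin C.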

[12] = target: Dual specificity protein kinase CLK4 (Homo sapiens) (UniProt Q9HAZ1); test: qHTS Assay for Inhibitors of CDC-like Kinase 4 (Kinase-Glo Assay) (AID 1770); settings: recombinant Clk4, Kinase-Glo ATP depletion luminescence; series mostly up to 66.7 µM; note: % is set by controls: 0 for no effect and ±100 for the full control effect; nearly all actives have a fitted effect of over 65% in size
Dual specificity protein kinase CLK4 (Homo sapiens), sequence (Q9HAZ1 whole entry, looked up): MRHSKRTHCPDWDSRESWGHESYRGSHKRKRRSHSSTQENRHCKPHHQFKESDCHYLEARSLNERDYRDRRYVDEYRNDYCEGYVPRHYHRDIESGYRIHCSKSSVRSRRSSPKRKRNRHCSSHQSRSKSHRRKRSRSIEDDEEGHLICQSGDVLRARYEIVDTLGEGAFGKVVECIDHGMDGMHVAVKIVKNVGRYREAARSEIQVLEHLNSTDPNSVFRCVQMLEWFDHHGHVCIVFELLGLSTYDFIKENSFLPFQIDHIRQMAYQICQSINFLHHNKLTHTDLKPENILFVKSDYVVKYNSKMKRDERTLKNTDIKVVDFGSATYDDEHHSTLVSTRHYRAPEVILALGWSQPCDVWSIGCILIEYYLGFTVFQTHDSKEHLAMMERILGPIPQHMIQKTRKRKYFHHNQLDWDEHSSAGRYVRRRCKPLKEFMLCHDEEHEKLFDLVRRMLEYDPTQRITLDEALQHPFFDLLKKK
In short: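 Substrate mix (RS peptide 100 uM, ATP 1 uM) dispensed, compound pinned in, then Clk4 added to 25 nM final. Incubated 4.5 h at RT; Kinase-Glo reagent added, luminescence read after 5 min.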

[13] = target: Dual specificity protein kinase CLK4 (Homo sapiens) (UniProt Q9HAZ1); test: qHTS Assay for Inhibitors of CDC-like Kinase 4 (ADP-Glo Assay) (AID 1771); settings: recombinant CLK4, ADP-Glo luminescence; series mostly up to 80 µM; note: % is set by controls: 0 for no effect and ±100 for the full control effect; nearly all actives have a fitted effect of over 70% in size
In short: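 Kinase reaction: Clk4 at 25 nM, RS repeat peptide substrate at 100 uM, ATP at 1 uM, 1 hr, room temperature. Product ADP detected as luciferase signal via ADP-Glo.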

[14] = target: Dual specificity protein kinase CLK4 (Homo sapiens) (UniProt Q9HAZ1); test: qHTS Assay for Inhibitors of CDC-like Kinase 4 (ADP-FP Assay) (AID 1795); settings: Transcreener ADP fluorescence polarization; series mostly up to 50 µM;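 note: recombinant human CLK4 phosphorylating RS repeat peptide at 1 µM ATP; % is set by controls: 0 for no effect and ±100 for the full control effect; nearly all actives have a fitted effect of over 60% in size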
In short: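 Clk4 6.25 nM; RS peptide 100 uM; ATP 1 uM; 25 mM Tris pH 7.5, 10 mM MgCl2; 1 h reaction. ADP detected via antibody/orange tracer FP displacement; TG003 positive control.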

[15] = target: Ubiquitin carboxyl-terminal hydrolase 1 (Homo sapiens) (UniProt O94782); test: Inhibitors of USP1/UAF1: Pilot qHTS (AID 504865); settings: purified USP1/UAF1, Ub-rhodamine cleavage fluorescence; series mostly up to 54.9 µM;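 note: rhodamine fluorescence freed from ubiquitin-rhodamine substrate followed over time; top concentration of the series differs between compounds; % is set by controls: 0 for no effect and ±100 for the full control effect; nearly all actives have a fitted effect of over 35% in size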
Ubiquitin carboxyl-terminal hydrolase 1 (Homo sapiens), sequence (O94782 whole entry, looked up): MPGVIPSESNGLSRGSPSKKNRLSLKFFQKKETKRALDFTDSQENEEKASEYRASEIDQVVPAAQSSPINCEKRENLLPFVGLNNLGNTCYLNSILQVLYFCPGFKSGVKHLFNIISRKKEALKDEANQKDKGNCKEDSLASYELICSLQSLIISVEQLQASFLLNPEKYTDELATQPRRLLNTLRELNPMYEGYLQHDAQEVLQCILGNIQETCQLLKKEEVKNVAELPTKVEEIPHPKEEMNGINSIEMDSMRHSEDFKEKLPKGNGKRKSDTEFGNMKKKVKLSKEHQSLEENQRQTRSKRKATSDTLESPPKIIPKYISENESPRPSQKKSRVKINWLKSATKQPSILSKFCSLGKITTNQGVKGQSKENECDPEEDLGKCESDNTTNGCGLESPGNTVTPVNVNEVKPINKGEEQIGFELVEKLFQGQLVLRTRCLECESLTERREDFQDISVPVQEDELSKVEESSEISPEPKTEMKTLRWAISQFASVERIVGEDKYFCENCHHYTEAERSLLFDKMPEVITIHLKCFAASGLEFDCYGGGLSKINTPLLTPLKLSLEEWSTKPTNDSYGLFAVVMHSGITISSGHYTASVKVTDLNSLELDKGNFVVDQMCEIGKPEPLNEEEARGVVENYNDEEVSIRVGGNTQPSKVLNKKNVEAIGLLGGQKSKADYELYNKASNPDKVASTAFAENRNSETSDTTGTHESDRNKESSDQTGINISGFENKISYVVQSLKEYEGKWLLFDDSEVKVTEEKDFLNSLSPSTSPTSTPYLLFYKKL
In short: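 In 50mM HEPES pH 7.8 containing 0.5mM EDTA, 1mM TCEP, 0.1 mg/ml BSA and 0.01% Tween-20, 1nM USP1/UAF1 is exposed to compound for 15 min, then Ub-Rho (150nM final) is added and fluorescence is read over time.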

[16] = Primary qHTS for small molecule stabilizers of the endoplasmic reticulum resident proteome: Secreted ER Calcium Modulated Protein (SERCaMP) assay (AID 1508630); settings: SH-SY5Y GLuc-SERCaMP (Gaussia luciferase released on ER calcium loss) secretion, thapsigargin, luminescence; series mostly up to 38.4 µM; note: % is set by controls: 0 for no effect and ±100 for the full control effect
In short: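 GLuc-SERCaMP-expressing SH-SY5Y cells, pretreated 16 h with compound, are challenged with thapsigargin to empty ER calcium stores; after 4 h, coelenterazine is added directly to the medium and luminescence is imaged.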

[17] = target: 3',5'-cyclic-AMP phosphodiesterase 4B (Homo sapiens) (UniProt Q07343); test: qHTS Assay for Inhibitors of PDE-IV (AID 607; active = well fitted activation curve with a large enough effect in the main read-out, with a control signal flat, not every such curve was filed as active; note: % of control where 0% means no effect); settings: HEK293 ACTOne CNG channel cells, membrane potential fluorescence; series mostly up to 22.9 µM
3',5'-cyclic-AMP phosphodiesterase 4B (Homo sapiens), sequence (Q07343 whole entry, looked up): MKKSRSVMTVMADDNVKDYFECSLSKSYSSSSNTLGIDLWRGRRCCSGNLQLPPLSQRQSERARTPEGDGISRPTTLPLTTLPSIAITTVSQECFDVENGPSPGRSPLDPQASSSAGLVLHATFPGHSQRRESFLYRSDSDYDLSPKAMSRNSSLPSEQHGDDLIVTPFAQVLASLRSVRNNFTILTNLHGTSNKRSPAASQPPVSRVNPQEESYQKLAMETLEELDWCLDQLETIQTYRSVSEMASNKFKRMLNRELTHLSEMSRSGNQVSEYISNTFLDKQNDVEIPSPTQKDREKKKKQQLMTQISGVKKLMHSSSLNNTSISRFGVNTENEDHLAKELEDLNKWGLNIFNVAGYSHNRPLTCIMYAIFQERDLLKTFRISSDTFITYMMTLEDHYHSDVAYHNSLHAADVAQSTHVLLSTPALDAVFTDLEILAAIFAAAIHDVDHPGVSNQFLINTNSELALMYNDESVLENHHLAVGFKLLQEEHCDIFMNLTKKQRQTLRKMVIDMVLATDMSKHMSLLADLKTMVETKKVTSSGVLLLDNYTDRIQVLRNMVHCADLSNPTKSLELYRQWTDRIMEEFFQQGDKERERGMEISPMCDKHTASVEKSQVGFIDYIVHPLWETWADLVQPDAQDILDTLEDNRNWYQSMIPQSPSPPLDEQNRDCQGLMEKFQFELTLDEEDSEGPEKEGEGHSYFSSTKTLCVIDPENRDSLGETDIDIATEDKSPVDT
In short: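 The readout is membrane depolarisation from a cAMP-sensing CNG channel, detected with a potential dye at ex 535/em 590. Cells were HEK293-derived (endogenous PDE-IV) at 1000 cells/well, titrated up to 22.9 uM final.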

[18] = NFAT Signaling Pathway (AID 444; active = well fitted curve in either direction with a large enough effect, not every such curve was filed as active); settings: Jurkat NFAT-bla M1, carbachol, beta-lactamase ratio, 5 h; at 7.69 µM (top of the series) unless noted
In short: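 Jurkat cells carrying an NFAT-driven β-lactamase reporter and co-transfected muscarinic M1 receptor were treated with compound plus carbachol (1 uM final, an EC50 level) for 5 h at 37 °C. CCF4 loading followed for 1 h at RT; 460/530 nm ratio gave %activity.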

[19] = measured here: cell count channel max response
[20] = measured here: lipid channel max response

| SMILES | Potency [1] | activity change, negative = inhibition [2] | Potency [3] | activity, negative = inhibition [4] | Potency [5] | Potency [6] | outcome [7] | Potency [8] | Potency [9] | activation [10] | activity change, negative = inhibition [11] | max response [11, 19] [%] | max response [11, 20] [%] | Potency [12] | Potency [13] | Potency [14] | Potency [15] | Potency [16] | Potency [17] | activity change, negative = inhibition [18] |
| --- | --- | --- | --- | --- | --- | --- | --- | --- | --- | --- | --- | --- | --- | --- | --- | --- | --- | --- | --- | --- |
| COc1ccccc1CCn1c(=O)c(-c2cccc(F)c2)nc2cncnc21 | > 11.4 µM (inactive) | -14.2% (inactive) | 1.58 µM (active) | 3.83% (inactive) | > 9.22 µM (inactive) | > 46 µM (inactive) | inactive | 2.51 µM (active) | inactive | -1.08% (inactive) | 6.88% (inactive) | 18.2 | 19.8 | inactive | inactive | inactive | inactive | inactive | – | – |
| c1cncc(-c2cncnc2NC2CCNCC2)c1 | > 11.4 µM (inactive) | 11.1% (inactive) | 12.6 µM (active) | 5.17% (inactive) | > 46 µM (inactive) | > 46 µM (inactive) | inactive | – | – | – | 6.71% (inactive) | 15.6 | 20 | inactive | inactive | inactive | inactive | inactive | inactive | – |
| Cc1nc2cnc(OCc3ccccc3)nc2n(C)c1=O | > 11.4 µM (inactive) | -10% (inactive) | – | -5.11% (inactive) | > 9.22 µM (inactive) | > 46 µM (inactive) | inactive | – | – | – | 7.08% (inactive) | 13.5 | 17.9 | inactive | inactive | inactive | inactive | inactive | inactive | -3.24% (inactive) |
| COc1ccc(-c2nc3cnc(N4CCOCC4)nc3n(C3CC3)c2=O)cc1 | > 11.4 µM (inactive) | 3.24% (inactive) | – | – | > 9.22 µM (inactive) | > 46 µM (inactive) | inactive | – | – | – | 1.26% (inactive) | 9.72 | 11.8 | inactive | inactive | inactive | – | inactive | – | 8.69% (inactive) |
| CN(C)c1ncc2nc(-c3ccccc3)c(=O)n(C[C@H]3CCCO3)c2n1 | > 11.4 µM (inactive) | 11.9% (inactive) | – | 20.6% (inactive) | > 9.22 µM (inactive) | > 46 µM (inactive) | – | – | inactive | – | 0.857% (inactive) | 3.82 | 2.54 | inactive | inactive | inactive | – | inactive | – | 24.6% (inactive) |
| COc1ccc(Oc2ncc3nc(-c4ccc(OC)cc4)c(=O)n(C4CC4)c3n2)cc1 | > 11.4 µM (inactive) | -17.1% (inactive) | – | -1.53% (inactive) | > 9.22 µM (inactive) | > 46 µM (inactive) | inactive | – | – | 12.9% (inactive) | -0.219% (inactive) | 4.42 | -0.829 | inactive | inactive | inactive | inactive | inactive | inactive | 18.7% (inactive) |
